Screen size: about 410,000 compounds; about 18,000 (4.4%) were called active. About 7% were inconclusive and are not listed. For the sample, actives were picked, then their nearest neighbours and some compounds at random. Values without a mark were called inactive. Rule as the data show it: active = activity change below about -60%; inconclusive = no clear call, values can overlap the other calls; inactive = above about -39%.
% is scaled to controls: 0 for no effect and ±100 for the full control effect.

This assay in a line: qHTS Assay for inhibitors of the human cytomegalovirus (HCMV). The note with it: HFF cells, HCMV-luciferase reporter, 72 h; at 57.5 µM; hits give low values. A digest of the protocol:
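Compounds were evaluated in HFFs infected with an HCMV luciferase reporter virus (MOI 1 PFU/cell). Luciferase in lysates collected 72 h post infection served as the replication measure.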
As for `CCC(CC)c1nn2cc(-c3ccccc3)nc2s1`, the activity change, negative = inhibition is -21.9%. The figure for `O=C1CCCc2cc(S(=O)(=O)N3CCCC(C(=O)NCc4ccccc4)C3)ccc2N1` (stereo not drawn) is -3.71%. The figure for `Cc1cc(NC(=O)C(C)SCC(=O)Nc2cccc(S(=O)(=O)N3CCCCCC3)c2)no1` (stereo not drawn) is -103% (active); for `CCOc1ccccc1NC(=O)C1CCCN(C(=O)Nc2ccccc2)C1` (stereo not drawn) it is -21.6%; for `Cc1cccc(C(=O)NCCc2nc3ccccc3n2Cc2ccccc2Cl)c1` it is 3.18%. As to `Cc1ccc2onc(CC(=O)N3CCN(c4ccc(Cl)cc4)CC3)c2c1`, the activity change, negative = inhibition is -15.9%. The result for `COc1cccc(CN2CCc3nc(SCC(=O)Nc4ccccc4)[nH]c(=O)c3C2)c1` reads 4.11%; that for `CCc1ccc(NC(=O)CSc2nc3c([nH]c4ccccc43)c(=O)n2-c2cccc(OC)c2)cc1`, 20.7%. Regarding `CCOC(=O)c1c(C)oc2nc(C)nc(Nc3ccc(CC)cc3)c12`, the activity change, negative = inhibition is 8.66%. The result for `O=c1c2ccccc2nc(/C=C/c2ccco2)n1-c1ccccc1O` reads -24%; that for `Cc1nnc(SCC(=O)Nc2cccc(N)c2)n1-c1ccccc1`, 5.74%; that for `C#CCCCc1nc2ccccc2c(=O)n1N`, 56.9%.

In the case of `Cc1ccc(CN(C(=O)c2ccccc2[N+](=O)[O-])c2ccccn2)cc1`, the activity change, negative = inhibition was 3.28%. As for `O=C(O)c1ccc(Nc2nc(-c3ccccc3)c3cc(Br)ccc3n2)cc1`, the activity change, negative = inhibition is 27.8%. The figure for `CC(=O)N1c2ccc(S(=O)(=O)NCCC(=O)N(C)C3CCCCC3)cc2CC1C` (stereo not drawn) is -39.5%; for `CCC1(CC)NC(=O)N(CC(=O)OCC(=O)c2cc(C)c(C)cc2C)C1=O` it is -15.3%; for `COc1ccc(Cn2c(C(=O)O)c(CNCc3cccc(OC)c3)c3ccc(C)cc32)cc1` it is -106% (active).

In the case of `Cc1ccc(NC(=O)Nc2sc3nc4n(c(=O)c3c2C)CCC(C)CC4)c(Cl)c1` (stereo not drawn), the activity change, negative = inhibition was -0.215%.

For `Cc1ccc(NC(=O)CSc2nc3c([nH]c4ccccc43)c(=O)n2-c2ccccc2)c(C)c1`, the activity change, negative = inhibition is -65.4% (active). For `COc1cc(NC(=O)c2cc3ccc4cccnc4c3[nH]2)cc(OC)c1OC`, the activity change, negative = inhibition is 65%. The figure for `COCCNC(=O)c1cccc(-c2nc3c(NC4CCCCC4)nccc3[nH]2)c1` is -4.46%; for `CC(C)Oc1ccc(CNC(=O)C2CCN(c3nc4ccccc4n(C)c3=O)CC2)cc1` it is 3.39%.

`CCc1ccccc1N1C(=O)CN(S(=O)(=O)CC)CC1(C)C(=O)NC1CCCCC1` (stereo not drawn): the activity change, negative = inhibition was 0%.

Turning to `COC(=O)c1cccc(Cn2nnc3sc4c(c3c2=O)CCC(C(C)(C)C)C4)c1` (stereo not drawn), the activity change, negative = inhibition was 27.6%.

As for `Cc1cccc(CN2CCN(C3CN(Cc4ccccc4)S(=O)(=O)C3)CC2)c1` (stereo not drawn), the activity change, negative = inhibition was -24.1%. `COc1cccc(CNCCc2c[nH]c3ccccc23)c1OCc1ccccc1F`: the activity change, negative = inhibition is -99.3% (active).

For `Cc1cccn2c(=O)c3cc(C#N)c(=NC(=O)c4cccnc4)n(CC4CCCO4)c3nc12` (stereo not drawn), the activity change, negative = inhibition is 2.74%. The figure for `CCn1c(=O)cc(OCC(=O)Nc2cc(Cl)c(OC)cc2OC)c2ccccc21` is 0.565%. Regarding `Cc1ccc(NC(=O)CSc2nnc3[nH]c(=O)cc(C)n23)cc1Cl`, the activity change, negative = inhibition was -38.5%. With `Cc1no[n+]([O-])c1COc1ccccc1/C=C1\NC(=S)NC1=O`, the activity change, negative = inhibition was -83.4% (active). Take `CC(=O)c1ccc(NC(=O)N[C@@H](Cc2ccccc2)C(=O)O)cc1`: the activity change, negative = inhibition was 23.2%. The figure for `Cc1ccc(Cl)cc1NC(=O)CSc1nccn1C` is -11.3%; for `Cc1cc(NC(=O)CSc2ncc(C(=O)Nc3ccc(Cl)cc3)c(=O)n2C)no1` it is 7.76%; for `CCN(Cc1nc2ccccc2c(=O)[nH]1)Cc1cc(=O)oc2cc(C)c(C)cc12` it is 17.8%.

On to `Cc1ccc(C(C)(C)C)c(OCCCCN2CCCC2)c1`, for which the activity change, negative = inhibition is -65.6% (active). The figure for `Nn1c(SCC(=O)NC2CCCc3ccccc32)nnc1C1CC1` (stereo not drawn) is 40.9%; for `Cc1ccc2nc(/C(C#N)=C/c3ccc(-c4ccc(C(=O)OC(C)C)cc4)o3)[nH]c2c1` it is 41%. The figure for `C/C(=N\NC(=O)NC1CCCCC1)c1ccc(OC(F)F)cc1OC(F)F` is -36.3%. As to `CCCCOc1ccc(CN2C(=O)C(=O)c3cc(Br)cc(C)c32)cc1OC`, the activity change, negative = inhibition is -102% (active). For the compound `CC1CCC(NS(=O)(=O)c2ccc3c(c2)CC(=O)N3)CC1` (stereo not drawn), the activity change, negative = inhibition was 23.2%. The result for `Cc1ccc(Cl)cc1N(C)C(=O)Cn1nc(Cc2cccnc2)c2ccccc2c1=O` reads -61.7% (active); that for `CCc1ccc(CNC(=O)c2cc3c(=O)n(CC)c4ccccc4c3s2)cc1`, -16.1%; that for `COc1ccc(NC(=O)CCN2CCN(CCO)CC2)cc1`, 0.59%. The result for `COc1ccc(CCNC(=O)COC(=O)Cc2cc(OC)c(OC)c(OC)c2)cc1` reads -11.8%. For `COc1cc(C(=O)Nn2c(CC(C)C)nc3ccccc3c2=O)cc(OC)c1OC`, the activity change, negative = inhibition is 36.7%. The figure for `O=C(CSc1cccc[n+]1[O-])c1ccc(-c2ccccc2)cc1` is -97.9% (active); for `O=C(c1ccc2c(c1)N(Cc1ccccc1)C(=O)c1ccccc1S2(=O)=O)N1CCCC1` it is -21.3%; for `Cc1ccsc1C(=O)C1CCCN(Cc2ccc(O)cc2)C1` (stereo not drawn) it is 66.6%. Regarding `CCCNC(=O)c1onc(CSc2ccc(F)cc2)c1C(=O)NC(C)C`, the activity change, negative = inhibition was -14.5%.

Regarding `Cc1ccc(NC(=O)CN2c3ccccc3S(=O)(=O)c3ccccc32)cc1F`, the activity change, negative = inhibition was 18.3%.

Regarding `CCCCn1c(N)c(N(CC)C(=O)/C=C/c2ccco2)c(=O)[nH]c1=O`, the activity change, negative = inhibition is 14.2%.

With `CN(Cc1ccccc1)C(=O)c1cc2c(=O)n(C)c3ccccc3c2s1`, the activity change, negative = inhibition was 2.36%. Turning to `Cc1ncn2cc(-c3ccc(Cl)cc3Cl)[nH]c(=O)c12`, the activity change, negative = inhibition is -32.3%. On to `COc1cccc(NC(=O)C(=O)NCC(c2ccc3c(c2)OCO3)N2CCN(C)CC2)c1` (stereo not drawn), for which the activity change, negative = inhibition was 44%.

Turning to `CCN(CC)CCNC(=O)CN1N=C(c2ccc(OC)cc2)CCC1=O`, the activity change, negative = inhibition was 29.3%. Turning to `Cc1ccc(CNC(=O)C2CC(c3ccccc3[N+](=O)[O-])=NO2)o1` (stereo not drawn), the activity change, negative = inhibition was -11.5%. The result for `CCN1/C(=C\c2ccc3ccccc3[n+]2CC)Sc2cc(C)ccc21` reads -99.8% (active); that for `COc1cc(/C=C/c2ccc(/C=C/c3cc(OC)c(OC)c(OC)c3)cc2)cc(OC)c1OC`, -35.4%; that for `O=C(CC(NCc1cccnc1)C(=O)O)Nc1ccc(O)cc1` (stereo not drawn), 5.47%. The result for `CCc1ccccc1NC(=S)N(CCN1CCCCCC1)Cc1ccco1` reads 29.5%. In the case of `CSc1ccccc1-c1nnc(NC(=O)c2ccc3c(c2)OCCO3)o1`, the activity change, negative = inhibition was 21.3%. For `C=CCNC(=S)/N=c1/ccccn1Cc1ccccc1`, the activity change, negative = inhibition was -98.8% (active).

For `CC(C)(C)OC(=O)C[C@@H]1C/C=C\C[C@@H](CC(=O)N[C@H](CO)Cc2ccccc2)C(=O)NC[C@@H](c2ccccc2)OC1=O`, the activity change, negative = inhibition is -6.88%.

As to `CC1CCCCN1CC(=O)N1CCCc2c1c(=O)oc1ccc(OCc3ccccc3)cc21` (stereo not drawn), the activity change, negative = inhibition was -2.34%.

For `Cc1ccc(C)c(S(=O)(=O)N(C)c2ccc(OC(=O)C3CCN(C(=O)c4ccc(F)cc4)CC3)cc2)c1`, the activity change, negative = inhibition is -83.9% (active). The result for `O=[N+]([O-])c1cccc(/C([O-])=C(/C(=S)Nc2ccccc2F)[n+]2ccccc2)c1` reads 18%; that for `COc1cc(OC)c(OC)cc1/C=C/c1nc2ccccc2c(=O)n1-c1ccc(Br)c(C)c1`, 3.49%.

For the compound `CCCOc1cccc(C(=O)Nc2cccc(NC(=O)c3ccc(C(C)(C)C)cc3)c2)c1`, the activity change, negative = inhibition was 50.3%.

In the case of `Cc1c(Br)c([N+](=O)[O-])nn1CC(=O)Nc1sc2c(c1C(=O)OC(C)C)CCC(C)C2` (stereo not drawn), the activity change, negative = inhibition is 9.26%.

With `CCC(=O)c1ccc(OCC(O)Cn2nc(C)c(C(C)=O)c2C)cc1` (stereo not drawn), the activity change, negative = inhibition is -74.9% (active). Consider `COc1cc(CN(CC2CCCO2)C(=O)c2ccccc2F)cc(OC)c1OC` (stereo not drawn), for which the activity change, negative = inhibition is -11.3%. The figure for `O=S1(=O)CC(N2CCSCC2)CN1Cc1cn(Cc2cccc(Cl)c2)nn1` (stereo not drawn) is -0.598%. For the compound `OC[C@@H]1CN(Cc2ccc(-c3ccccc3)cc2)C[C@H](n2cnc3c(NC4CCCC4)ncnc32)O1`, the activity change, negative = inhibition was -84.2% (active). The figure for `CN(C)c1ccc(NC(=S)N(CCc2ccccc2)C2CC(=O)N(c3c(Cl)cccc3Cl)C2=O)cc1` (stereo not drawn) is -21.4%; for `COc1ccccc1CNC(=O)NCc1noc2ccc(C)cc12` it is -4.73%. With `CC(C)CNC(=O)CC(c1ccccc1)c1c(O)ccc2ccccc12` (stereo not drawn), the activity change, negative = inhibition was 16%. Take `COc1ccc(/C=C/c2noc(-c3ccccc3O)n2)cc1OC`: the activity change, negative = inhibition was 63.9%. Regarding `CCc1ccccc1NC(=O)c1cnn(-c2ccc(F)cc2)c1C1CCNCC1`, the activity change, negative = inhibition is 2.44%. The figure for `COc1cc(C(=O)NCc2ccncc2)cc(Br)c1OCc1ccccc1` is -62.2% (active). In the case of `CCCCNC(=O)c1onc(CSc2cccc(OC)c2)c1C(=O)O`, the activity change, negative = inhibition was 31.1%. As to `Cc1ccc(Cn2c(=O)n(CCCC(=O)NCc3ccccc3Cl)c(=O)c3ccccc32)cc1`, the activity change, negative = inhibition is 20.2%. As to `CC1=NN(Cc2ccccc2)C(=O)/C1=C/c1ccc(N(C)C)cc1`, the activity change, negative = inhibition is -61.8% (active). The figure for `CCc1ccc2oc(-c3ccc(NC(=O)c4cc5ccccc5o4)cc3)nc2c1` is 37.7%.

Turning to `O=[N+]([O-])c1ccc(N2CCN(c3ccc(F)cc3)CC2)cn1`, the activity change, negative = inhibition was -16.4%.

Consider `CC(C)CN(CC(C)C)C(=O)CN1c2cccc3cccc(c23)S1(=O)=O`, for which the activity change, negative = inhibition was 51.7%.

With `CCOC(=O)c1ccc(NC(=O)CC2C(=O)N(c3cccc(OC)c3)C(=O)N2C2CCCCC2)cc1` (stereo not drawn), the activity change, negative = inhibition is -1.63%. The figure for `CCCS(=O)(=O)N1CCN=C1SCc1cccc(F)c1` is -70.6% (active).

Regarding `C=C(C)CNC(=S)N/N=C/c1ccccc1OCC(=O)O`, the activity change, negative = inhibition was -63.4% (active).

(Values after PubChem BioAssay AID1259415 (National Center for Advancing Translational Sciences (NCATS), 2018).)
